± gives the standard deviation. Bounds are passed on as bounds.
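Note: 1 nM active piRISC with 0.1 nM target library at 33 °C single turnover.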

The assay deals with MILI (PIWIL2) piRISC loaded with piRNA #1 (26 nt). Kind of assay: pre-steady-state target cleavage rate (min^-1); guide: piRNA #1 5'p-UGAGGUAGUAGGUUGUAUAGUAUCCA; MIWI and MILI are mouse PIWI proteins and EfPiwi is from a freshwater sponge; tags in brackets are library labels; higher = faster piRNA-guided slicing of the target. As to conditions: auxiliary factor: 500 nM mouse GTSF1. The method in brief:
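A transcribed, DNA-blocked target RNA library […] was incubated at 33 °C for 0–8 or 0–960 min with 1 nM active affinity-purified piRISC carrying one synthetic guide, in HEPES–potassium acetate buffer with or without 500 nM GTSF1 partner protein. Uncleaved targets were then sequenced and normalised to depth and to weakly complementary targets. Data from three trials were pooled, with k3 capped at 0.0001 min^-1, and a burst-and-steady-state fit yielded the pre-steady-state cleavage rate.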
As to GGAGUGGAUCACUAUACAACCUACUACCUCA, the “pre-steady-state target cleavage rate” value amounted to 0.0867 ± 0.025.

As for GGAGACCUAUGUAUACAACCUACUAGCCUCA, the “pre-steady-state target cleavage rate” value was 0.0572 ± 0.013.

As to GGAGACCAUACUAUACAACCCACUACCUCA, the “pre-steady-state target cleavage rate” value worked out at 0.0223 ± 0.0041.

As to GGAGUGGAUACUUUACAACCUACUACCUGA, the “pre-steady-state target cleavage rate” value was 0.0844 ± 0.011.

As to GGAGACCUAUCUAUACAACCUACUACACUCA, the “pre-steady-state target cleavage rate” value is 0.179 ± 0.022.

As for GGAGACGAUAGUAUACAAGCUACUACCUCA, the “pre-steady-state target cleavage rate” value was determined as 0.176 ± 0.016.

Turning to GGAGAGGAUACAAUUCAACCUACUACCUCA, the “pre-steady-state target cleavage rate” value came out at 0.174 ± 0.012.

Consider GGAGACCUAACUAUAGAACCUACUAGCUCA, for which the “pre-steady-state target cleavage rate” value came to 0.00426 ± 0.0041.

For the sequence GGAGACCUAUGAAUUACAACCUACUACCUCA, the “pre-steady-state target cleavage rate” value is 0.00427 ± 0.0021.

GGAGACCUAUGUAAACAACCUACUACCUGA: the “pre-steady-state target cleavage rate” value was found to be 0.00535 ± 0.0019.

Turning to GGAGACCUAACUAUACUACCUACUAGCUCA, the “pre-steady-state target cleavage rate” value came to 0.0708 ± 0.021.

As to GGAGACCUAACUAUACUUCCUACUACCUCA, the “pre-steady-state target cleavage rate” value stood at 0.054 ± 0.011.

Turning to GGAGACCAUACUAAACAACCUACUAGCUCA, the “pre-steady-state target cleavage rate” value is 0.165 ± 0.03.

On to GGAGACCUAUGUAUACAACCUACUCACCUCA, for which the “pre-steady-state target cleavage rate” value turned out to be 0.0823 ± 0.015.

With GGAGACCUUACUAUACUACCUACUACCUCA, the “pre-steady-state target cleavage rate” value was found to be 0.159 ± 0.014.

With GGAGACCUAUCUAUACUACCUACUACCACA, the “pre-steady-state target cleavage rate” value stood at 0.117 ± 0.015.

In the case of GGAGACCUUACUAACAACCUACUACCUCA, the “pre-steady-state target cleavage rate” value is 0.0824 ± 0.016.

With GGAGACCUAUGUAUACAACGUACUACCUGA, the “pre-steady-state target cleavage rate” value turned out to be 0.00357 ± 0.0021.

For the sequence GGAGACCUAUCUAUACAACCUUCUACCACA, the “pre-steady-state target cleavage rate” value came to 0.00592 ± 0.0023.

Consider GGAGACCUAUGUAUACAACCUACUAUCUCA, for which the “pre-steady-state target cleavage rate” value was found to be 0.0416 ± 0.0058.

GGAGACCUUACUAUAGAACCUACUACGUCA: the “pre-steady-state target cleavage rate” value was 0.0503 ± 0.012.

On to GGAGACCUAUGUUUACAACCUUCUACCUCA, for which the “pre-steady-state target cleavage rate” value was 0.00358 ± 0.0029.

Consider GGAGACCUAUCUAUACAACCUUCUACGUCA, for which the “pre-steady-state target cleavage rate” value worked out at 0.00428 ± 0.003.

Turning to GGAGAGGAUACUAUAAACCUACUACCUCA, the “pre-steady-state target cleavage rate” value was 0.0203 ± 0.0036.

As to GGAGUGGAUACUUUACAACCAACUACCUCA, the “pre-steady-state target cleavage rate” value stood at 0.00276 ± 0.0018.

With GGAGACGAUACUAUACAACCUACUACCCUCA, the “pre-steady-state target cleavage rate” value worked out at 0.176 ± 0.021.

GGAGACCUAACUAAACAACCUACAACCUCA: the “pre-steady-state target cleavage rate” value amounted to 0.131 ± 0.029.

For the sequence GGAGACCUAUCUGUACAACCUACUACCUCA, the “pre-steady-state target cleavage rate” value was determined as 0.0491 ± 0.0092.

In the case of GGAGACCUAUGAUAUGAACCUACUACACUCA, the “pre-steady-state target cleavage rate” value is less than 0.0001.

Consider GGAGACCUAUGUACUACAACCUACUACCUCA, for which the “pre-steady-state target cleavage rate” value stood at 0.00901 ± 0.0026.

For the sequence GGAGACCUAUCUAUACAACCUACAACGUCA, the “pre-steady-state target cleavage rate” value is 0.0102 ± 0.004.

As for GGAGUGGAUACUAUAGAACCUAGUACCUCA, the “pre-steady-state target cleavage rate” value came to 0.00269 ± 0.0022.

Consider GGAGACCUAUGAUAUGUUGCUACUAGGACA, for which the “pre-steady-state target cleavage rate” value was less than 0.0001.

Take GGAGACCUAUGUAAACAACCUAGUACCUCA: the “pre-steady-state target cleavage rate” value stood at 0.00454 ± 0.0024.

As to GGAGACCUAACUAUACAACCUACUUCCACA, the “pre-steady-state target cleavage rate” value amounted to 0.0458 ± 0.022.

Consider GGAGACCUUACUAUUCAAGCUACUACCUCA, for which the “pre-steady-state target cleavage rate” value worked out at 0.235 ± 0.013.

On to GGAGACCUAUGAUAAUCAACCUACUACCUCA, for which the “pre-steady-state target cleavage rate” value turned out to be 0.00294 ± 0.0029.

As for GGAGACCUAUGAUAUGAACCUACAACCACA, the “pre-steady-state target cleavage rate” value was less than 0.0001.

Take GGAGACCUAUGAUAACAACCUAUCUACCUCA: the “pre-steady-state target cleavage rate” value was 0.00737 ± 0.0021.

In the case of GGAGACCUAUGAUAUGUACCUACUACCCUCA, the “pre-steady-state target cleavage rate” value is less than 0.0001.
